Data published in PubChem BioAssay AID1159580 (chemical genetic matrix, 2015).
Among all 5,500 compounds or so, about 2,000 (36%) were called active. Inconclusive results (about 18%) are left out. No stated cut-off is given here; in the data, active means normalized growth mostly below about 0.91 (no sharp cut-off); inconclusive means no clear call, values can overlap the other calls; inactive means mostly above about 0.92. The list shows a part of the results.

Assay: chemical genetic growth profiling, strain panel (AID 1159580);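 further: tested at 20 µM; growth read once vehicle control cultures reached saturation at 30 °C; 1 = growth at the plate median or of vehicle wells; lower values mean less growth of the strain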
Details: S. cerevisiae deletion strains, growth OD

Measured: normalized growth

O=c1c2ccccc2oc2ccc(O)cc12
active: locus YCL029C, strain bik1, hits give low values 0.865 | locus YDL035C, strain GPR1, hits give low values 0.814 | locus YDL074C, strain BRE1, hits give low values 0.737 | locus YDL101C, strain DUN1, hits give low values 0.791 | locus YDL134C, strain PPH21, hits give low values 0.759 | locus YDL185W, strain tfp1, hits give low values 0.901 | locus YDL192W, strain arf1, hits give low values 0.864 | locus YDR162C, strain NBP2, hits give low values 0.368 | locus YDR318W, strain mcm21, hits give low values 0.896 | locus YDR502C, strain sam2, hits give low values 0.895 | locus YEL061C, strain CIN8, hits give low values 0.863 | locus YGL086W, strain mad1, hits give low values 0.854 | locus YGL248W, strain PDE1, hits give low values 0.811 | locus YGR078C, strain PAC10, hits give low values 0.736 | locus YGR135W, strain pre9, hits give low values 0.856 | locus YHR030C, strain SLT2, hits give low values 0.738 | locus YHR129C, strain ARP1, hits give low values 0.889 | locus YIL066C, strain RNR3, hits give low values 0.767 | locus YJL095W, strain BCK1, hits give low values 0.516 | locus YJL187C, strain SWE1 (second series), hits give low values 0.828 | locus YKR001C, strain vps1, hits give low values 0.509 | locus YLR039C, strain RIC1, hits give low values 0.49 | locus YLR058C, strain SHM2, hits give low values 0.886 | locus YLR262C, strain YPT6, hits give low values 0.461 | locus YLR268W, strain sec22, hits give low values 0.859 | locus YLR330W, strain CHS5, hits give low values 0.834 | locus YLR371W, strain rom2, hits give low values 0.894 | locus YLR418C, strain cdc73, hits give low values 0.786 | locus YML016C, strain PPZ1, hits give low values 0.915 | locus YML032C, strain rad52, hits give low values 0.757 | locus YMR223W, strain ubp8, hits give low values 0.895 | locus YMR263W, strain SAP30, hits give low values 0.833 | locus YNL233W, strain BNI4, hits give low values 0.782 | locus YNL271C, strain bni1, hits give low values 0.915 | locus YNL307C, strain MCK1, hits give low values 0.63 | locus YNR052C, strain pop2, hits give low values 0.871 | locus YOL147C, strain pex11, hits give low values 0.926 | locus YOR069W, strain VPS5, hits give low values 0.919 | locus YOR184W, strain ser1, hits give low values 0.746 | locus YPR163C, strain tif3, hits give low values 0.772
inactive: locus YBR021W, strain FUR4, hits give low values 1.13 | locus YBR229C, strain ROT2, hits give low values 0.952 | locus YDR101C, strain arx1, hits give low values 0.922 | locus YDR388W, hits give low values 0.937 | locus YER110C, hits give low values 0.919 | locus YER155C, strain BEM2, hits give low values 0.978 | locus YER167W, strain BCK2, hits give low values 0.949 | locus YGL078C, strain dbp3, hits give low values 0.962 | locus YGR252W, strain gcn5, hits give low values 0.847 | locus YHR079C, strain IRE1 (second series), hits give low values 0.961 | locus YHR094C, strain hxt1, hits give low values 0.977 | locus YHR200W, strain rpn10, hits give low values 0.956 | locus YIL073C, strain SPO22, hits give low values 0.815 | locus YIL125W, strain kgd1, hits give low values 0.962 | locus YIR030C, strain dcg1, hits give low values 0.933 | locus YJL134W, strain LCB3, hits give low values 0.941 | locus YJL168C, strain set2, hits give low values 0.948 | locus YJR043C, strain POL32, hits give low values 0.981 | locus YKL009W, strain mrt4, hits give low values 0.939 | locus YKL068W, hits give low values 1.01 | locus YKL085W, strain MDH1 (second series), hits give low values 0.976 | locus YKL085W, strain MDH1, hits give low values 0.976 | locus YLR102C, strain apc9, hits give low values 0.984 | locus YLR342W, strain FKS1 (second series), hits give low values 0.918 | locus YML124C, strain tub3, hits give low values 0.945 | locus YMR078C, strain ctf18, hits give low values 0.938 | locus YMR307W, strain GAS1, hits give low values 0.881 | locus YNL067W, strain RPL9B, hits give low values 0.871 | locus YNL250W, strain rad50, hits give low values 0.917 | locus YNL298W, strain CLA4, hits give low values 0.941 | locus YNL322C, strain KRE1, hits give low values 0.948 | locus YOL012C, strain htz1 1.06 | locus YOR061W, strain CKA2, hits give low values 0.924 | locus YOR136W, strain idh2, hits give low values 0.957 | locus YOR144C, strain elg1, hits give low values 0.943 | locus YOR316C, strain cot1, hits give low values 0.967 | locus YPL055C, strain LGE1, hits give low values 0.827 | locus YPL241C, strain CIN2, hits give low values 0.941 | locus YPR119W, strain clb2, hits give low values 0.949 | locus YPR141C, strain kar3, hits give low values 0.965 | locus YPR167C, strain met16, hits give low values 0.934 | strain wtn01, hits give low values 0.931
